This passage reports survival results from PubChem BioAssay AID463173 (ICCB-Longwood Screening Facility, Harvard Medical School, 2010).

Hit rate of the full screen: of about 52,000 compounds, about 1,700 (3.3%) were called active. The full list was thinned out, with actives kept by preference. A number with no mark means an inactive call. Rule as the data show it: active = survival mostly below about 52% (no sharp cut-off); inactive = mostly above about 56%.

The assay deals with Wild type. Put plainly: growth inhibition of S. aureus wild type versus tarO mutant, primary screen, teichoic acid synthesis inhibitors, RN4220, OD600 (AID 463173). Particulars: S. aureus RN4220 wild type/DeltatarO growth, OD600, 18 h, stronger effect = lower value, screened at 18.75 µg/mL (by protocol).
In the case of `COCCCNC(=O)CCCCn1c(=O)c2ccccc2n(CC(=O)Nc2ccc(C)cc2C)c1=O`, the survival is 82%.

On to `CCc1ccccc1N1CC(c2nc3ccccc3n2CCCCOc2ccccc2)CC1=O` (stereo unspecified), for which the survival was 19% (active).

As for `Cc1cccc(CNC(=O)c2cnc3sc(N4CCOCC4)nn3c2=O)c1`, the survival is 119%.

`COc1ccc(OC)c(NC(=O)N2c3ccccc3Sc3ccccc32)c1`: the survival is 19%.

Turning to `Fc1cccc(-c2nnn3c2nc(NC2CCCCC2)c2ccccc23)c1`, the survival is 85%.

`Cc1ccc(C)c(N2CCN(C(=O)c3cc(C)nc4c3c(C)nn4-c3cccc(F)c3)CC2)c1`: the survival is 0% (active).

As to `CCOc1ccc(NC(=O)N(Cc2c[nH]c3ccccc23)C2CCCCCC2)cc1`, the survival is 83%.

For the compound `CC1CCN(C(=O)CSc2nc3ccccc3nc2Cc2ccccc2)CC1`, the survival is 73%.

Regarding `CN(C)S(=O)(=O)Nc1ccc(-c2cn3ccsc3n2)cc1`, the survival was 14% (active).

As for `O=C(/C=C/c1cn(CC(O)CN2CCCCCC2)c2ccccc12)c1ccc(Br)cc1` (stereo unspecified), the survival was 14% (active).

On to `CCCCC(=O)Oc1ccc2oc(-c3ccc(OC)cc3)cc(=O)c2c1`, for which the survival is 69%.

Take `CC1Cc2ccccc2N1C(=O)c1nc2ccccc2s1` (stereo unspecified): the survival was 113%.

As to `CC1CCN(c2ncnc3c2c(-c2ccccc2)cn3-c2ccc(Br)cc2)CC1`, the survival is 72%.

Regarding `C=C(C)CSc1nc2sc3c(c2c(=O)n1CCCC)CCCC3`, the survival was 0% (active).

For `COc1ccc(NC(=O)C2CCCN(S(=O)(=O)c3ccc(F)cc3)C2)cc1` (stereo unspecified), the survival was 85%.

Regarding `Cc1ccc(CNC(=O)C2COc3ccccc3C2)cc1` (stereo unspecified), the survival was 121%.

For `Cc1cccc(N2CCN(CCNC(=O)Nc3ccc(Cl)cc3)CC2)c1C`, the survival was 87%.

Turning to `Cc1cccn2c(=O)cc(CSc3nnc(NC(=O)COc4ccccc4)s3)nc12`, the survival is 71%.

Regarding `COC(=O)c1ccccc1NC(=O)CSc1nc2ccsc2c(=O)n1CCC(C)C`, the survival is 78%.

Consider `COc1ccc(NC(=O)N(Cc2ccco2)C2CCN(C(C)=O)CC2)c(OC)c1`, for which the survival was 85%.

In the case of `CCOc1cccc(C2Nc3ccccc3-c3cc(C)nn32)c1O` (stereo unspecified), the survival is 145%.

Consider `Cc1nc2ccn(Cc3ccco3)c(=O)c2cc1C(=O)NCc1ccc(Cl)cc1`, for which the survival is 60%.

Regarding `Cc1cccc(-c2nc(SCC(=O)Nc3cccc(C(F)(F)F)c3)n3[nH]c(=O)cc3n2)c1`, the survival was -3% (active).

As for `CC(=O)c1cccc(Nc2nc(-c3cccc(C)c3)nc3ccccc23)c1`, the survival was 31%.

Regarding `Cc1cccn2c(=O)cc(COc3ccc(NC(=O)COc4ccc(F)cc4)cc3)nc12`, the survival is 69%.

For `O=C1S/C(=C\c2ccccc2)C(=O)N1CN1CCOCC1`, the survival was 125%.

Regarding `COc1ccc(NC(=O)C(C)Sc2cc(-c3ccccc3)nc(C)n2)cc1Cl` (stereo unspecified), the survival was 81%.

As for `Cc1ccc(Cl)cc1NC(=O)c1ccc(NC(=O)N2CCSc3ncccc32)cc1`, the survival is 71%.

As to `Cc1ccc(-c2nc3cc(Cl)ccc3o2)cc1NC(=O)c1cc2ccccc2o1`, the survival is 72%.

For `C=CCn1c(C(=O)OCC)cc2oc(C)cc21`, the survival is 111%.

As for `COc1ccccc1CNC(=O)c1oc2ccc3c(c2c1C)C(=O)CC(C)(C)O3`, the survival is 59%.

On to `CCOc1ccc(CCNC(=O)C2COc3ccccc3C2)cc1OCC` (stereo unspecified), for which the survival was -2% (active).

For the compound `Cc1ccc(NC(=O)C(=O)NCC(c2cccnc2)N2CCN(Cc3ccccc3)CC2)cc1` (stereo unspecified), the survival was 85%.

With `CCCCOc1ccc(CN2C(=O)C(=O)c3cc(Br)cc(C)c32)cc1OC`, the survival was 59%.

As to `Cc1ccc(C)c(N2CCN(S(=O)(=O)c3ccc4[nH]c5c(c4c3)CCCCC5)CC2)c1`, the survival is 89%.

Regarding `COc1ccc(C(=O)NCC(c2cccnc2)N2CCc3ccccc3C2)cc1OC` (stereo unspecified), the survival was 93%.

In the case of `O=C1CC(c2ccc3c(c2)OCO3)CC2=C1C(c1ccncc1)Nc1ccccc1N2` (stereo unspecified), the survival is 81%.

`CCOC(=O)c1c(Oc2ccc(OC)cc2)nnc(-c2ccccc2)c1-c1ccccc1`: the survival was 91%.

For `O=C(NCc1ccc2c(c1)CCN2C(=O)c1ccccc1)c1cc2ccccc2[nH]1`, the survival was 1% (active).

With `Cc1ccc(Nc2nc3nonc3n3cnnc23)cc1Cl`, the survival was 88%.

With `O=C(CSc1nc(=O)n(Cc2ccco2)c2c1CCC2)Nc1ccccc1C(F)(F)F`, the survival is 138%.

For `CCOc1ccc(CCNC(=O)CS(=O)(=O)Cc2nc(-c3cccc(Cl)c3)oc2C)cc1`, the survival was 82%.

As to `COC(=O)C1(C)NC(c2ccccc2C)C2C(=O)N(C)C(=O)C21` (stereo unspecified), the survival was 98%.

In the case of `COc1ccc(-c2cn3cccnc3n2)cc1NC(=O)c1ccccc1C(F)(F)F`, the survival was 69%.

Consider `Cc1nc2ccc(S(=O)(=O)NC(C(=O)NCc3ccc(Cl)cc3)C(C)C)cc2s1` (stereo unspecified), for which the survival is 133%.

Take `COCCn1c(CNC(=O)c2cccc(N(C)C)c2)nc2cccnc21`: the survival is 65%.

Turning to `COc1cccc(-c2ccc3c(N)c(C(=O)c4ccc(Br)cc4)sc3n2)c1`, the survival is 38%.

As for `COc1cc(NS(=O)(=O)c2c(C)nc3sc(C)c(C)n3c2=O)cc(OC)c1`, the survival is 90%.

As for `CCOC(=O)c1c(NC(=O)CCCOc2ccc(C(C)(C)C)cc2)sc2c1CCCC2`, the survival is 9% (active).

As to `CC(C)(C)OC(=O)N1CCC(c2c(C(=O)N3CCN(c4ncccn4)CC3)cnn2-c2ccccc2)CC1`, the survival was 87%.

Consider `CCOc1ccc(CNC(=O)CN2C(=O)CCn3nc(-c4cn(C)c5ccccc45)cc32)cc1OC`, for which the survival was -6% (active).

As for `COc1ccc(OCC(=O)Nc2nnc(S(=O)(=O)N3CCc4ccccc43)s2)cc1`, the survival is 73%.

On to `COc1cc(Cl)c(C)cc1NC(=O)c1cc2ccc3cccnc3c2[nH]1`, for which the survival was 73%.

`Cc1cc2nnc(SCc3ccc(F)cc3)n2c2ccccc12`: the survival was -2% (active).

For `Cc1ccc(C)c(N2CCN(S(=O)(=O)c3cn(C)c(C)n3)CC2)c1`, the survival is 68%.

As to `Cc1cccc(OCC(=O)N(Cc2cccs2)c2ccc(Cl)cc2)c1C`, the survival was 79%.
